Giardia FBPA inh: blocks Giardia fructose-bisphosphate aldolase activity; AID 2451; A8B2U2; Potency, µM (titrated, usually from 59.6 µM), for the others: at the top dose activity, negative = inhibition, actives largely listed as inhibitors; purified Giardia FBPA; 290,000 tested, 0.71% active; further: nearly all actives have a fitted effect of over 55% in size
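40 nM FBPA preincubated 10 min at RT with compound (up to 57.5 uM final), then substrate plus GAPDH/TPI/NAD/arsenate coupling and diaphorase/resazurin added. Fluorescence read after 20 min at RT, 525/598 nm.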
LmPK inhibitor: blocks Leishmania mexicana pyruvate kinase activity | AID 1721 | Potency, µM (series often up to 57.5 µM), without a hit: top-dose activity change, negative = inhibition, usual class: inhibitors | Q27686 | 290,000 tested, 0.37% active | purified LmPK, Kinase-Glo ATP luminescence, 1 h
Target sequence (Q27686 whole entry, looked up): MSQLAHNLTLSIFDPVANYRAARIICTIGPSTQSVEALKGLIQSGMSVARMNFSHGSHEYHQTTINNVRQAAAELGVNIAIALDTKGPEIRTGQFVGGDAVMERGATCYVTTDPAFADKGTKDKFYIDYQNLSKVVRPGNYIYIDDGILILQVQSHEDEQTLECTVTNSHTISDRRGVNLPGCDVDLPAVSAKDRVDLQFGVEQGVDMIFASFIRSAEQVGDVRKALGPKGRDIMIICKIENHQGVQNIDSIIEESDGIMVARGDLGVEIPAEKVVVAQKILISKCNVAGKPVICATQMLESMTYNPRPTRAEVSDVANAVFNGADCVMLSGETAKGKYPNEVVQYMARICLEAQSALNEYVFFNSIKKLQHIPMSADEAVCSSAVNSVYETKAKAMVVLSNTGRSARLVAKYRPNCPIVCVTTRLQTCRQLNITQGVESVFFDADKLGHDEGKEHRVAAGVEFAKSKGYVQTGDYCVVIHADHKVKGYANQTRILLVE
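qHTS format; LmPK 0.1 nM; substrates PEP 0.5 mM and ADP 0.1 mM. One-hour room-temperature incubation, then coupled luciferase luminescence; 0.5 nM enzyme wells mark activation.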
AmpC detergent: blocks E. coli AmpC beta-lactamase in detergent assay; AID 485294; AmpC hydrolysis of nitrocefin, absorbance 480 nm, 0.01% Triton; P00811; 370,000 tested, 0.041% active; Potency, µM (series often up to 114 µM), without a hit: at the highest dose activity change, negative = inhibition, hits mostly inhibitors;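 further: 0% = no-compound wells and -100% = no-enzyme wells; nearly all actives have a fitted effect of over 25% in size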
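20 mM phosphate pH 7.0 + 0.01% (detergent screen) or 0.0001% Triton X-100; 5.3 nM AmpC reagent; cpd preinc 15 min RT; nitrocefin (800 uM stock) to start; A480 q20 s × 4 min; Activity was normalised to no-enzyme and no-compound control wells.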
AmpC inh no detg: inhibitors of E. coli AmpC beta-lactamase without detergent | Potency, µM (series often up to 57.1 µM), without a hit: at the top dose activity change, negative = inhibition, most hits filed as inhibitors | AmpC nitrocefin hydrolysis, absorbance 480 nm, 0.0001% Triton | 330,000 tested, 0.52% active | P00811 | AID 485341;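 further: plate controls were no compound for no effect and no enzyme for full effect; nearly all actives have a fitted effect of over 20% in size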
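AmpC (5.3 nM in the dispensed reagent) in 20 mM phosphate pH 7.0 with 0.01% (detergent screen) or 0.0001% Triton X-100 was preincubated with compounds for 15 min at room temperature. Nitrocefin was then added from an 800 uM solution, and hydrolysis was followed at 480 nm.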
AMA1-RON2 inh: inhibitors of Plasmodium falciparum AMA1-RON2 interaction | AlphaScreen AMA1-biotinylated RON2 peptide binding | Potency, µM (doses to about 58.2 µM), inactives show top-dose activity change, negative = inhibition, usual class: inhibitors | 360,000 tested, 0.2% active | AID 720542;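 further: 0% = vehicle wells and -100% = peptide control; nearly all actives have a fitted effect of over 45% in size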
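AMA1 (3D7) with his tag at 25 nM final met compounds first, then biotinylated RON2 peptide at 25 nM; detection used donor plus acceptor beads, 10 µg/mL apiece, read by AlphaScreen after 30 min at room temperature.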
* marks the source's active call; other numbers are inactive results; ? = inconclusive; nt = no result shown; ! = not active in a repeat; [ ] = another dose, or the depositor's remark. Shown are actives, neighbours in structure and some others; about 1.3% of the full set was active somewhere. The call rests on the fitted dose curve; in most records, active means well fitted curve in the direction sought with a large enough effect; inconclusive means small, poorly fitted or top-dose-only effect, or another doubt; inactive means no such curve, though single readings can be large; an effect the other way counts as inactive or inconclusive. Unless noted, on the % scale 0 is the no-effect control and ±100 the full control effect; potency means the concentration at half of the fitted maximal effect.

SMILES	Giardia FBPA inh	LmPK inhibitor	AmpC detergent	AmpC inh no detg	AMA1-RON2 inh
CN1CCN(S(=O)(=O)c2ccc(NC(=O)c3cccs3)cc2)CC1	1.4%	-0.5%	-4.5%	nt	3.8%
CN(CC(=O)Nc1ccc(OC(F)(F)F)cc1)C(=O)c1ccccc1SCC(=O)N1CCCC1	nt	nt	nt	nt	-1.0%[11.6 µM]
CCOC(=O)c1ccc(N2C(=O)c3[nH]nc(-c4ccccc4)c3C2c2ccc(CC)cc2)cc1 (configuration not stated)	nt	nt	0.6%	nt	nt
COc1ccc(-c2ccc(C3C4C=CCC(C)C4C(=O)N3Cc3ccccc3)c(F)c2)cc1C (configuration not stated)	-0.7%	nt	nt	nt	nt
COc1ccccc1-c1cc2nc(-c3ccccc3)cc(N3CCN(C(=O)c4ccco4)CC3)n2n1	nt	nt	nt	nt	6.8%
CSCC[C@H](NC(=O)[C@@H](NC(=O)[C@H](CCC(=O)O)NC(=O)[C@H](CCSC)NC(=O)[C@H](CC(N)=O)NC(=O)[C@H](CCC(=O)O)NC(=O)[C@H](CC(N)=O)NC(=O)[C@H](CO)NC(=O)[C@H](C)N)[C@@H](C)O)C(=O)O	1.0%	nt	nt	nt	nt
CC(=O)Nc1ccc(S(=O)(=O)Nc2ccc(S(=O)(=O)N3CCCCCC3)cc2)cc1	24.1%	-8.9%	-7.1%	20µM*	-3.0%
OC[C@H]1O[C@@H](O[C@@H]2OC=C[C@H]3[C@H](O)[C@@H]4O[C@]4(CO)[C@@H]23)[C@H](O)[C@@H](O)[C@@H]1O	4.2%	nt	nt	nt	nt
Cc1cn([C@H]2C[C@H](O)[C@@H](/C=C/C(=O)NCCC(c3ccccc3)c3ccccc3)O2)c(=O)[nH]c1=O	nt	nt	nt	nt	11.9%
Cc1ccc(S(=O)(=O)NC(CC(=O)N2CCOCC2)c2ccco2)cc1 (configuration not stated)	0.8%	-5.1%	4.8%	0.141µM*	-1.5%
CCCC(=O)N1CCC1(C)C(=O)Nc1ccc(-n2cccc2)cc1 (configuration not stated)	nt	nt	nt	nt	-22.0%
Cc1ccc2nc(NC(=O)c3nc(SCc4ccccc4C)ncc3Cl)sc2c1	nt	nt	2.5%	nt	nt
Cc1ccc(Nc2nc(N)c3ccccc3n2)cc1Cl	14.1%	-0.7%	-6.3%	-28.7%	0.0%
O=c1[nH]nc(CNc2ccc(O)cc2)c2ccccc12	17.7µM*	-9.1%	0.2%	-34.9%	-23.6%
CCCCn1cnc2cc(NC(=O)c3cc(OC)c(OC)c(OC)c3)ccc21	nt	nt	20.8%	nt	nt
NS(=O)(=O)c1ccc(Nc2ccccc2)c([N+](=O)[O-])c1	-2.2%	6.1%	-3.2%	-19.6%	-11.9%
Cc1cc(Nc2cc(F)ccc2C)n2ncnc2n1	-5.5%	3.5%	-4.0%	28.2µM*	-1.9%
Cc1ccc(S(=O)(=O)NC(CC(=O)N2CCC3(CC2)OCCO3)c2ccco2)cc1 (configuration not stated)	-1.1%	0.1%	-5.4%	19.5%	-4.1%
CCOC(=O)c1c(-c2ccccc2)oc2ccc(N(C(C)=O)S(=O)(=O)c3cc(C)ccc3C)cc12	nt	nt	4.4%	nt	nt
CCn1c(SCC(=O)N=Nc2c(O)[nH]c3ccccc23)nc2ccccc21	-8.0%	-0.9%	-8.1%	5.01µM*	-15.6%
O=C1C=C(Nc2ccccc2C(=O)O)c2ccccc2C1=O	1.58µM*	-28.6%	0.8%	-50.5%	0.0%
C=CCn1c(-c2cc(Cl)ccc2OC)n[nH]c1=S	0.2%	12.6µM*	-0.6%	-13.7%	12.8%
CCc1ccc(C(=O)COC(=O)c2cccs2)cc1	2.1%	15.8µM*	-2.2%	-28.5%	64.0%
O=C(CSc1ccc(-c2ccccn2)nn1)c1ccc([N+](=O)[O-])cc1	?	4.3%	7.3%	3.1%	12.6µM*
Cc1ccccc1NC(=S)NCc1ccc2[nH]c3c(c2c1)CCCC3	-4.6%	2.0%	?	-35.2%	43.5%
SMILES	Giardia FBPA inh	LmPK inhibitor	AmpC detergent	AmpC inh no detg	AMA1-RON2 inh
O=[N+]([O-])c1cc(Cl)ccc1Nc1ccccc1	-4.0%	3.0%	-0.5%	-22.8%	14.1µM*
Cc1nc(CS(=O)(=O)c2ccccc2)cc(Sc2ccccc2Cl)n1	0.4%	6.3%	4.4%	?	-1.9%
CC(=O)N(C(C)=O)N1C(=O)c2cccc3c(N4CCOCC4)ccc(c23)C1=O	0.7%	7.1%	-13.5%	-3.8%[11.4 µM]	6.9%
COc1ccc(CN2C[C@H]3CCCN3c3cc(Br)ccc3S2(=O)=O)cc1	nt	nt	nt	20µM*	1.6%
C/C(CS(=O)(=O)c1ccc(Cl)c(Cl)c1)=N/NC(N)=S	?	0.8%	2.3%	-18.4%	34.7%
CCc1ccc(NC(=O)c2cnc3scc(C)n3c2=O)cc1	0.6%	-0.5%	?	35.5µM*	12.1%
Cc1ccccc1-c1ccc2ncnc(NCCN3CCOCC3)c2c1	0.6%	nt	nt	nt	nt
Cc1cc(C)c(NC(=S)N(CCN(C)C)Cc2cccs2)c(C)c1	6.5%	-3.0%	-0.1%	41.2%	-20.6%
Cc1ccccc1NC(=O)Nc1cccs1	-8.3%	-0.6%	-7.9%	-40.5%	-3.3%
O=C(Nc1cccc(NC(=O)c2ccco2)c1)c1ccc2c(c1)OCO2	-3.7%	-11.9%	-6.1%	11.2µM*	2.2%
O=C(O)c1ccc(N2Cc3ccccc3C2)cc1O	1.0%	14.1µM*	-4.0%	-33.0%	16.1%
CCOC(=O)C1CCN(C2=C(NS(=O)(=O)c3ccc(Br)cc3)C(=O)c3ccccc3C2=O)CC1	?	-7.7%	0.4%	-12.9%	12.6µM*
COc1cccc(C=Nc2ccccc2C#N)c1O	5.9%	14.1µM*	0.0%	-12.2%	26.6%
O=C(c1ccc(Br)o1)N1CCN(c2ccc3nnc(-c4ccc(F)cc4)n3n2)CC1	-0.7%	5.4%	?	0.562µM*	-8.6%
CCOC(=O)c1sc(-c2ccccc2)nc1C	1.1%	-5.3%	?	-9.1%	-4.3%
COc1cc(Cl)c(C)cc1NC(=O)CCc1nc2cccnc2n1-c1ccccc1	nt	nt	6.1%	nt	nt
COc1ccc2ccccc2c1/C=N/N1C(=O)CSC1=S	-29.3%	6.8%	-7.2%	15.8µM*	28.8%
O=C(Nc1ccccc1)Nc1sccc1-c1nc2ccccc2s1	-25.4%	3.0%	7.6%	14.1µM*	20.2%
COc1cc(/C=N/NC(=O)c2ccc3c(c2)OCO3)ccc1O	-9.3%	6.1%	1.7%	-20.6%	60.7%
Cc1ccc(C(=O)Nc2ncc3c(Cl)cccc3n2)cc1	-9.2%	12.6µM*	-3.2%	-23.3%	-1.4%
CC(C)(C)OC(=O)N1CCC(c2c(C(=O)N3CCC(c4ccccc4)C3)cnn2-c2cccc(Cl)c2)CC1 (configuration not stated)	nt	nt	20.5%	nt	nt
Cc1cc2c(cc1C)CN(c1ccccc1)C2	-5.2%	15.8µM*	7.1%	-37.3%	-7.4%
Nc1nc(Nc2ccccc2)nc2ccccc12	-7.5%	15.8µM*	-9.1%	-26.8%	-9.4%
C[C@@](N)(Cc1ccc(O)c(O)c1)C(=O)O	22.3µM*	nt	nt	nt	nt
Nc1ccccc1S(=O)(=O)Nc1cccc2cccnc12	14.1µM*	nt	nt	nt	nt
COc1cccc(NC(=O)Nc2nnc(CC(=O)NCc3ccccc3)s2)c1	7.0%	3.6%	-6.2%	25.1µM*	-3.5%
O=C(Nc1ncc([N+](=O)[O-])s1)c1cccc([N+](=O)[O-])c1	?	12.6µM*	10.0%	-7.5%	0.1%

High-throughput results from PubChem.
